# PubChem BioAssay (NCI)
# This is part of a sample that, as a whole, favours compounds with a hit. Of some 79,000 tested, about 15% had one in any assay. A number with no mark means an inactive call. The source made the active and inactive calls. No stated cut-off is given here; in the data, active means growth inhibition above about 70%; inactive means the rest.
# Legend:
# [1] = NCI Yeast Anticancer Drug Screen. Data for the rad50 strain (AID 155);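 further: 0% = growth of vehicle-only cultures of the same strain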; conditions: S. cerevisiae rad50 strain growth inhibition, hits give high values
# Procedure, shortened: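 A DNA repair-deficient yeast mutant serves as the test organism; compound-induced growth inhibition is calculated against vehicle-treated cells.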
# [2] = NCI Yeast Anticancer Drug Screen. Data for the mec2-1 strain (AID 157); conditions: S. cerevisiae mec2-1 strain, hits give high values
# Procedure, shortened: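 Using mec2-1 yeast: add compound, measure growth, express inhibition versus vehicle-treated cultures.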
# [3] = NCI Yeast Anticancer Drug Screen. Data for the sgs1 mgt1 strain (AID 161);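 further: 0% = growth of cultures given vehicle only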; conditions: S. cerevisiae sgs1 mgt1 strain, hits give high values
# Procedure, shortened: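 Growth of a repair-deficient yeast mutant was monitored after compound treatment and expressed as inhibition relative to vehicle-treated cultures.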
# [4] = NCI Yeast Anticancer Drug Screen. Data for the cln2 rad14 strain (AID 165);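 further: 0% = growth equal to vehicle treated cultures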; conditions: S. cerevisiae cln2 rad14 strain, hits give high values
# Procedure, shortened: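 Yeast strain cln2 rad14, bearing defects in cell cycle control and DNA repair, serves as the test system; values reflect growth inhibition compared with vehicle.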
# [5] = NCI Yeast Anticancer Drug Screen. Data for the bub3 strain (AID 167); conditions: S. cerevisiae bub3 mutant strain, hits give high values
# Procedure, shortened: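 Inhibition values come from growth of compound-treated mutant yeast normalised to vehicle-treated controls.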
# [6] = NCI Yeast Anticancer Drug Screen. Data for the mlh1 rad18 strain (AID 175); conditions: S. cerevisiae mlh1 rad18 strain growth inhibition, hits give high values
# Procedure, shortened: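 Steps: expose repair-defective yeast to compound; measure growth; express inhibition against vehicle-treated controls.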
# [7] = at 5.0 µM (retest, dose inferred, filed as 0.5)
# [8] = at 50.0 µM (retest, dose inferred, filed as 5.0)
SMILES,"growth inhibition [1, 7]","growth inhibition [1, 8]",growth inhibition ([1]; at 50.0 µM),"growth inhibition [2, 7]","growth inhibition [2, 8]",growth inhibition ([2]; at 50.0 µM),"growth inhibition [3, 7]","growth inhibition [3, 8]",growth inhibition ([3]; at 50.0 µM),"growth inhibition [4, 7]","growth inhibition [4, 8]",growth inhibition ([4]; at 50.0 µM),"growth inhibition [5, 7]","growth inhibition [5, 8]",growth inhibition ([5]; at 50.0 µM),"growth inhibition [6, 7]","growth inhibition [6, 8]",growth inhibition ([6]; at 50.0 µM)
ClC1c2ccccc2Cc2cccnc21 (configuration not stated),21%,85% (active),75.3% (active),11%,24%,11.8%,10%,59%,12.2%,4%,22%,-5.1%,7%,48%,-6.6%,8%,76% (active),23.5%
CCCCCSc1nc2ncnc(N)c2[nH]1,1%,4%,6.25%,1%,9%,-2.95%,-10%,-2%,1.65%,4%,6%,28.9%,7%,16%,-5.5%,0%,8%,-14.5%
Clc1ccc(Oc2nc(Cl)nc3[nH]ncc23)cc1,7%,35%,38%,4%,58%,30.6%,11%,78% (active),72.9% (active),8%,32%,-4.85%,7%,37%,18.4%,10%,68%,40.1%
Clc1cc2c(c3ncccc13)OCN(Cc1ccccc1)C2,16%,76% (active),99.2% (active),1%,33%,99.5% (active),14%,98% (active),99.5% (active),9%,98% (active),99.2% (active),-3%,99% (active),99.4% (active),23%,99% (active),99.3% (active)
CC1SC(c2ccc(Cl)cc2)N2C(=O)C(C)SC(c3ccc(Cl)cc3)N2C1=O (configuration not stated),84% (active),91% (active),71% (active),53%,91% (active),27.1%,85% (active),95% (active),30.9%,84% (active),93% (active),52.6%,79% (active),94% (active),26.1%,74% (active),90% (active),60%
CN1C(=O)C23SSC1(C)C(=O)N2c1ccccc1C3(C)C (configuration not stated),97% (active),99% (active),99% (active),98% (active),96% (active),99.6% (active),99% (active),100% (active),98% (active),98% (active),99% (active),99.3% (active),98% (active),99% (active),99.2% (active),99% (active),99% (active),99.3% (active)
CCCCCCCCCCCCCCC[C@@H](O)C[N+](C)(C)CCO,28%,98% (active),90.5% (active),91% (active),99% (active),92.8% (active),50%,98% (active),90% (active),42%,98% (active),88.5% (active),69%,98% (active),87.1% (active),57%,98% (active),92.3% (active)
C/C(=N\NC(=S)N1CCC(C)CC1)c1ncccn1,-4%,98% (active),99.2% (active),-5%,99% (active),99.2% (active),0%,98% (active),99.3% (active),-7%,98% (active),98.8% (active),-1%,98% (active),99.3% (active),-4%,99% (active),98.9% (active)
COc1ccc(-c2c(-c3ccccc3)c(C)nc3[nH]c(=S)[nH]c(=S)c23)cc1OC,-4%,69%,92.2% (active),-2%,58%,92.8% (active),7%,89% (active),94.4% (active),7%,81% (active),93.2% (active),0%,91% (active),69.8%,-30%,79% (active),94.9% (active)
C=C1OC(=O)C(=O)N1CC(=O)O,-156%,-170%,-1.35%,-50%,-54%,5.4%,-61%,-70%,-5.5%,-54%,-69%,44.9%,-70%,-82%,-6.45%,-139%,-119%,4.05%
COC(=O)CCC(=O)c1ccc2c(c1)CC1(Cc3ccccc3C1)C2,20%,29%,14.4%,24%,21%,3.85%,24%,46%,15.3%,14%,8%,17.6%,25%,44%,41.4%,29%,30%,12.1%
COC1OC2=CCC3C(=O)NC(=O)C3C2[C@H](OCc2ccccc2)C1OCc1ccccc1 (some centres not stated),11%,99% (active),98.4% (active),-13%,99% (active),99.7% (active),11%,99% (active),98.8% (active),0%,99% (active),93.5% (active),2%,97% (active),98.8% (active),4%,98% (active),98.9% (active)
Clc1ccc(CSc2ncnc3c2ncn3C2CCCCO2)cc1 (configuration not stated),-5%,97% (active),97.5% (active),-7%,96% (active),97.5% (active),15%,92% (active),97.5% (active),-20%,88% (active),94.3% (active),-15%,78% (active),95.8% (active),3%,96% (active),97% (active)
CCCOC(=O)C#CC(=O)OCCC,37%,96% (active),94.6% (active),29%,99% (active),63%,43%,99% (active),48.8%,21%,99% (active),93.6% (active),25%,99% (active),7.3%,69%,99% (active),74.6% (active)
CCOP(=O)(OCC)/C(C#N)=C/c1ccc(C(F)(F)F)cc1,20%,90% (active),89.5% (active),-16%,94% (active),91.7% (active),4%,93% (active),90.9% (active),12%,95% (active),89.4% (active),28%,97% (active),89.4% (active),3%,90% (active),86.8% (active)
N#CSCC(=O)c1ccc2ccccc2c1,67%,99% (active),90.8% (active),71% (active),99% (active),92.1% (active),97% (active),99% (active),93.5% (active),68%,98% (active),91% (active),97% (active),98% (active),90.5% (active),57%,99% (active),91.3% (active)
Cc1ccc(NC(=S)SCc2ccc(Cl)cc2)cc1Cl,33%,97% (active),90.5% (active),19%,98% (active),92.3% (active),44%,99% (active),92.2% (active),40%,98% (active),89.8% (active),55%,99% (active),91.9% (active),23%,97% (active),91% (active)
O=c1oc(-c2ccc(Cl)c([N+](=O)[O-])c2)ns1,1%,92% (active),97.1% (active),3%,93% (active),95.3% (active),4%,89% (active),97.8% (active),4%,48%,53.6%,1%,91% (active),97.2% (active),2%,98% (active),91.8% (active)
BrCN(CBr)c1ccc2c(c1)Cc1cc(Br)ccc1-2,4%,-4%,70.4% (active),-3%,-4%,28.4%,1%,1%,64.8%,7%,11%,-1.35%,1%,-2%,25.8%,3%,-7%,74.3% (active)
